Results filed as inconclusive are left out. Entries that show only a call come without a potency. The source made the active and inactive calls. Calls come from the whole dose curve.
experiment: Primary qHTS for inhibitors of MERS-S pseudo-typed particle cell entry (AID 1479149); details: MERS-S pseudotyped particle entry, luciferase; series mostly up to 57.1 µM; note: nearly all actives have a fitted effect of over 60% in size
Potency is the fitted concentration of half-maximal effect.

| SMILES | Potency |
| --- | --- |
| NS(=O)(=O)c1cc(C(=O)O)c(NCc2ccco2)cc1Cl | inactive |
| CCOc1ccc(Cc2nccc3cc(OCC)c(OCC)cc23)cc1OCC | 3.55 µM (active) |
| O=c1[nH]c(=O)n([C@H]2C[C@H](O)[C@@H](CO)O2)cc1C(F)(F)F | 10 µM (active) |
| CCOC(=O)OCC/C(SC(=O)OCC)=C(\C)N(C=O)Cc1cnc(C)nc1N | inactive |
| O=C1CC2(CCCC2)CC(=O)N1CCCCN1CCN(c2ncccn2)CC1 | inactive |
| CCCCCCCCCCCCCCCCC(C(=O)O)C(O)(CC(=O)O)C(=O)O (stereo unspecified) | inactive |
| CCCCCCCCCCCCOCCOCCOCCOCCOCCOCCOCCOCCOCCO | 8.91 µM (active) |
| COc1ccc(CCN(C)CCCC(C#N)(c2cc(OC)c(OC)c(OC)c2)C(C)C)cc1OC (stereo unspecified) | inactive |
| c1ccc(CC2=NCCN2)cc1 | inactive |
| CN(C)CCOC(c1ccccc1)c1ccc(Br)cc1 (stereo unspecified) | inactive |
| COc1ccc2cc3[n+](cc2c1OC)CCc1cc2c(cc1-3)OCO2 | 12.6 µM (active) |
| CC(=O)Oc1ccc(C2(c3ccc(OC(C)=O)cc3)Oc3ccccc3NC2=O)cc1 | inactive |
| CC[N+](CC)(CC(=O)Nc1c(C)cccc1C)Cc1ccccc1 | inactive |

experiment: Primary qHTS for Vero E6 cytotoxicity: counterscreen for inhibitors of SARS-S pseudo-typed particle cell entry (AID 1479150); details: cell viability; series mostly up to 57.1 µM

| SMILES | Potency |
| --- | --- |
| COC1=C(OC)C(=O)C(CCCCCCCCCCO)=C(C)C1=O | inactive |
| Cc1cc(C(C)(C)C)cc(C)c1CC1=NCCN1 | inactive |
| CCOC(CN1CCN(CC(C)C(=O)c2ccccc2)CC1)c1ccccc1 (stereo unspecified) | inactive |
| CCN(CC)CCOC(=O)C(Cc1cccc2ccccc12)CC1CCCO1 (stereo unspecified) | inactive |
| CCCC(=O)O[C@]1(C(=O)CC)CC[C@H]2[C@@H]3CCC4=CC(=O)CC[C@]4(C)[C@H]3[C@@H](O)C[C@@]21C | inactive |
| CN(C)[C@@H](CCOc1cccc2ccccc12)c1ccccc1 | inactive |
| CC(=O)[C@@]1(O)CC[C@H]2[C@@H]3C[C@H](C)C4=CC(=O)CC[C@]4(C)[C@H]3CC[C@@]21C | inactive |
| CN1CCN(c2c(F)cc3c(=O)c(C(=O)O)cn(CCF)c3c2F)CC1 | inactive |
| COc1ccnc2c1CCCCC2S(=O)c1nc2ccccc2[nH]1 (stereo unspecified) | inactive |
| C[N+]1(C)CCC(=C(c2ccccc2)c2ccccc2)CC1 | inactive |
| COc1ccc(C(Cl)=C(c2ccc(OC)cc2)c2ccc(OC)cc2)cc1 | inactive |
| CC(Oc1c(Cl)cccc1Cl)C1=NCCN1 (stereo unspecified) | inactive |
| O=C1O[C@H]([C@@H](O)CO)C(O)=C1O | inactive |
| C#C[C@]1(O)CC[C@H]2[C@@H]3CCc4cc(O)ccc4[C@H]3CC[C@@]21C | inactive |
| CCOc1ccccc1C(N)=O | inactive |
| CC(=O)OCC(=O)Nc1cc(C#N)cc(NC(=O)COC(C)=O)c1Cl | inactive |
| NS(=O)(=O)c1cc(C(=O)O)c(NCc2ccco2)cc1Cl | inactive |
| CCOc1ccc(Cc2nccc3cc(OCC)c(OCC)cc23)cc1OCC | 17.8 µM (active) |
| O=c1[nH]c(=O)n([C@H]2C[C@H](O)[C@@H](CO)O2)cc1C(F)(F)F | inactive |
| CCOC(=O)OCC/C(SC(=O)OCC)=C(\C)N(C=O)Cc1cnc(C)nc1N | inactive |
| O=C1CC2(CCCC2)CC(=O)N1CCCCN1CCN(c2ncccn2)CC1 | inactive |
| OCc1cc(C(O)CNCCCCCCOCCCCc2ccccc2)ccc1O (stereo unspecified) | inactive |
| CCCCCCCCCCCCCCCCC(C(=O)O)C(O)(CC(=O)O)C(=O)O (stereo unspecified) | inactive |
| c1ccc(CC2=NCCN2)cc1 | inactive |
| CN(C)CCOC(c1ccccc1)c1ccc(Br)cc1 (stereo unspecified) | inactive |
| Oc1c(I)cc(Cl)c2cccnc12 | inactive |
| COc1ccc2cc3[n+](cc2c1OC)CCc1cc2c(cc1-3)OCO2 | inactive |
| CC[N+](CC)(CC(=O)Nc1c(C)cccc1C)Cc1ccccc1 | inactive |

From PubChem BioAssay (NCATS)
